The values that follow come from PubChem BioAssay (NCI).

Structures are written as SMILES. About 83,000 compounds went through this panel and 20% of them were active in at least one assay; those are over-represented in the sample as a whole.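 Cell lines were cultured in 96-well plates, exposed to a single compound concentration, and assessed for percent growth 48 hours later.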 A number with no mark means an inactive call. The source made the active and inactive calls. Rule for the calls: active = growth percent below 10; inactive = the rest.

Assay in all cases: NCI-60 one-dose screen, 48 h (100 = growth as untreated, 0 = no growth, -100 = all killed)
Holding throughout (conditions): 10 µM unless noted

Test [1] deals with SK-MEL-2 melanoma.
Test [2] has as its system EKVX NSCLC.
Test [3] deals with SN12C renal.
For test [4], the system named is UO-31 renal.
Test [5] relates to TK-10 renal.
Test [6] concerns ACHN renal.
Test [7] concerns CAKI-1 renal.
Test [8] has as its system A498 renal.
Test [9] concerns CCRF-CEM leukemia.
The subject of test [10] is MOLT-4 leukemia.
For test [11], the system named is SR leukemia.
In test [12] the test system is OVCAR-8 ovarian.
In test [13] the test system is OVCAR-5 ovarian.
Test [14] concerns OVCAR-4 ovarian.
The subject of test [15] is SK-OV-3 ovarian.
For test [16], the system named is IGROV1 ovarian.
Test [17] relates to OVCAR-3 ovarian.
For test [18], the system named is HS 578T breast.
Test [19] deals with NCI/ADR-RES ovarian.

As for `Cc1c(C(=O)NCCCc2ccccc2)sc2ncc(-c3ccc(Br)cc3)n12`, the growth in test [1] is 115%; in test [2] it was 106%; in [3] it was 98.7%; in [4], 92%; in test [5], 135%; in test [6] it was 103%. Moreover, the growth is 101% in test [7]; 110% in test [8]; 96.8% in [9]; 99.8% in test [10]; 106% in [11]; 105% in test [12]. The growth in [13] was 107%; in test [14] it was 111%; in [15], 99.5%; in test [16], 100%; in test [17], 112%; in test [18] it was 104%. The growth in test [19] was 107%.

As to `COc1ccc(OC)c(/C=C2\Oc3cc(OCCN4CCC(Cc5ccccc5)CC4)ccc3C2=O)c1`, the growth in [1] is 105%; in test [2] it was 75.6%; in test [3], 80.8%; in test [4], 53.8%; in test [5], 97.7%; in test [6] it was 99.7%. Further, the growth is 61.4% in test [7]; 88.6% in [8]; 75.6% in test [9]; 62.4% in [10]; 2.46% (active) in [11]; 78% in test [12]. The growth in test [13] is 92.1%; in test [14], 93.8%; in test [15], 93.3%; in [16], 76.2%; in test [17], 89.8%; in test [18], 82.2%. Also, the growth in [19] was 80.2%.

Consider `CC1CN(C2CCCCC2)C(=S)N(c2ccccc2)C1=O` (stereo unspecified), for which the growth in [1] was 122%; in [2], 101%; in test [3] it was 111%; in test [4] it was 97.7%; in [5], 116%; in test [6], 110%. The growth in [7] was 97.9%; in [8], 95.4%; in [9], 93.8%; in [10], 70.4%; in test [11], 98.7%; in test [12] it was 118%. Moreover, the growth was 104% in test [13]; 97.2% in test [14]; 116% in test [15]; 105% in test [16]; 112% in test [17]; 109% in [18]. The growth in test [19] is 102%.

In the case of `COc1ccc(/C=C(/C#N)n2nnc3cccc(F)c32)cc1`, the growth in test [1] is -10.4% (active); in [2], 36.8%; in test [3], 28.9%; in test [4], 26.2%; in [5] it was 46.5%; in test [6] it was 31.5%. For the same molecule, the growth in test [7] was 22.8%; in [8], -7.93% (active); in test [9] it was 21.3%; in [10] it was 13.8%; in [11], 7.75% (active); in test [12], 10.7%. Further, the growth is 19.7% in test [13]; 29.9% in [14]; 29% in test [15]; 34.4% in test [16]; -18.6% (active) in test [17]; -16.4% (active) in test [18]. Moreover, the growth in test [19] is -29.6% (active).

In the case of `CCOC(=O)NCCc1ccccc1`, the growth in test [1] was 104%; in test [2] it was 111%; in test [3], 99.2%; in [4], 76.3%; in test [5], 112%; in test [6], 110%. Further, the growth in test [7] is 86%; in test [8], 110%; in [9], 116%; in test [10] it was 90.1%; in test [11], 74%; in [12] it was 108%. Also, the growth is 112% in test [13]; 121% in [14]; 106% in test [15]; 85.3% in [16]; 116% in test [17]; 105% in [18].

In the case of `CCOC(=O)c1cn2ncnc(Oc3ccc(NC(=O)NCCN4CCN(C)CC4)c(Cl)c3)c2c1C`, the growth in test [1] is 91.9%; in test [2], 66.3%; in [3] it was 65%; in test [4], 61.7%; in test [5] it was 97.5%; in test [6], 80%. Besides, the growth was 76.3% in test [7]; 77.9% in test [8]; 44.3% in [9]; 57.2% in [10]; -13.9% (active) in test [11]; 64.7% in [12]. Also, the growth in [13] is 97.1%; in [14], 72.3%; in test [15], 95.2%; in test [16], 73.3%; in test [17], 76.2%; in test [18], 74.3%. The growth in test [19] is 90.8%.

In the case of `COc1ccc(CNC(=O)[C@H](O)[C@@H](N)Cc2ccccc2)cc1`, the growth in test [1] is 123%; in [2], 99.8%; in test [3], 97.5%; in test [4] it was 92%; in [5], 102%; in test [6], 107%. The growth was 90.7% in test [7]; 90.8% in test [8]; 102% in test [9]; 107% in test [10]; 93.4% in test [11]; 108% in test [12]. Besides, the growth in test [13] is 98%; in test [14], 104%; in test [15], 110%; in test [16], 109%; in [17], 119%; in test [18], 102%. Moreover, the growth in test [19] is 109%.

As for `NCCCNc1nc2ccccc2c2c(=O)c3cc(OC(F)(F)F)ccc3sc12`, the growth in [1] is 89.3%; in test [2], 67.9%; in test [3], 41.3%; in [4] it was 33.8%; in test [5], 64.7%; in [6] it was -22.8% (active). In addition, the growth is -72.7% (active) in [7]; 21.4% in [8]; -2.58% (active) in [9]; -39.5% (active) in test [10]; -31.1% (active) in test [11]; -0.0816% (active) in test [12]. In addition, the growth is 76% in test [13]; -58.3% (active) in test [14]; 89.9% in test [15]; 35.4% in test [16]; -73.3% (active) in test [17]; 1.28% (active) in [18]. Further, the growth in test [19] was -29% (active).
